Data on 27 compounds can be found in PubChem BioAssay.

Assay [1] concerns the target Cell division control protein 42 homolog (Homo sapiens) (UniProt P60953). Nature of the assay: activated mutant Cdc42 GTP-binding inhibitors, dose response, biochemical, multiplex bead flow cytometry, Bodipy-FL-GTP (AID 1333;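 active = fitted half-maximal concentration within the tested dose range, moderate curve steepness, a statistically real signal drop, and little compound fluorescence or tag-binding interference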). (A flow cytometer gives signals particle by particle.)
The target is the same in assay [2]. In words: wildtype Cdc42 GTP-binding inhibitors, dose response, biochemical, multiplex bead flow cytometry, Bodipy-FL-GTP (AID 1334). The settings on record: bead-based flow cytometry, Bodipy-FL-GTP binding to GST-Cdc42; at 100 µM (top of the series) unless noted.
The target of assay [3] is GTPase HRas (Homo sapiens) (UniProt P01112). Nature of the assay: inhibitors of GTP binding to wildtype Ras, dose response, biochemical, multiplex bead flow cytometry (AID 1335;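 active = fitted half-maximal concentration within 10 nM to 100 µM, steepness 0.5 to 2, significant signal drop, low assay interference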). The settings on record: bead-based flow cytometry, Bodipy-GTP binding to GST-Ras; at 100 µM (top of the series) unless noted.
Sequence of GTPase HRas (Homo sapiens) (P01112 whole entry, looked up): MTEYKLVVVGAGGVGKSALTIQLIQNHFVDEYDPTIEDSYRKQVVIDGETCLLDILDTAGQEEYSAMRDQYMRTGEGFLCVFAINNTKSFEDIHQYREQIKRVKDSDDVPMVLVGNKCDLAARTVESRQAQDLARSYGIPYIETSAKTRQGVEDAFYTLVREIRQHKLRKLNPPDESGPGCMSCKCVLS
In assay [4] the test system is Ras-related protein Rab-7a (dog), GTP binding. In words: Rab7 GTP binding inhibitors, potency, dose response, biochemical, wildtype, multiplex bead flow cytometry (AID 1336; call rule not given here).
Assay [5] has as its target Ras-related C3 botulinum toxin substrate 1 (Homo sapiens) (UniProt P63000). Nature of the assay: wildtype Rac1 GTP binding inhibitors, dose response, biochemical, multiplex bead flow cytometry (AID 1340;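 active = dose curve with midpoint inside tested range, moderate steepness, plateau gap beyond fit error, low compound glow and bead-link interference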). Particulars: GST-Rac1 beads, Bodipy-FL-GTP binding; at 100 µM (top of the series) unless noted.
Assay [6] deals with GTPase HRas (Homo sapiens) (UniProt P01112). Nature of the assay: activated Ras mutant GTP binding inhibitors, dose response, biochemical, multiplex bead flow cytometry (AID 1341;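 active = dose-response curve with midpoint inside the tested range, moderate steepness, significant amplitude and little compound fluorescence or bead-attachment interference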;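 note: GST-tagged constitutively activated Ras mutant immobilized on beads and multiplexed with other GTPases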).

For part of these data: Potency and affinity values are given separately. The source made the active and inactive calls.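 Rule for the calls, unless noted: active = fitted half-maximal concentration within the tested range, moderate curve steepness, significant signal drop, and little compound fluorescence or bead-linkage interference; inactive = the rest.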

Sequence of Cell division control protein 42 homolog (Homo sapiens) (P60953 whole entry, looked up): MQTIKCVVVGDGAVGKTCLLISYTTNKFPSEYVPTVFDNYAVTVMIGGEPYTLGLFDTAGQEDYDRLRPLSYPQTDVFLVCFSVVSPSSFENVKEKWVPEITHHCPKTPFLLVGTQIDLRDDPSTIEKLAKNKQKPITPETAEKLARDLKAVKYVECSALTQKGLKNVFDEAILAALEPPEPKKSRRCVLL

In the case of `COc1cc(/C=C2/C(C)=C(C#N)c3nc(N)c(C#N)c(C)c32)ccc1OCC(=O)O`, the compound was called inactive in assay [1], in assay [4] and in assay [6]. Besides, the fluorescence, percent of control (lower = inhibition) in assay [2] is 25.9%. The GTP binding, percent of control in assay [3] amounted to 62%. Besides, the GTP binding signal, raw median fluorescence (lower = inhibition) (MCF (arbitrary fluorescence units)) in assay [5] was determined as 161.
In the case of `C/C(=N\Nc1cc(C)nc(-c2ccccc2)n1)c1cccc([N+](=O)[O-])c1`, the result in assay [1], in assay [4] and in assay [6] was inactive. Besides, the fluorescence, percent of control (lower = inhibition) in assay [2] worked out at 33.6%. In assay [3], this compound came in with a GTP binding, percent of control of 77.8%. This compound also showed a GTP binding signal, raw median fluorescence (lower = inhibition) (MCF (arbitrary fluorescence units)) in assay [5] of 193.
`CSc1nc2ccc(NS(=O)(=O)c3c(Cl)cccc3Cl)cc2s1`: the compound was classed as inactive in assay [1], in assay [4] and in assay [6]. Besides, in assay [2], the fluorescence, percent of control (lower = inhibition) was 31.2%. The compound also had a GTP binding, percent of control in assay [3] of 77.9%. In assay [5], the GTP binding signal, raw median fluorescence (lower = inhibition) (MCF (arbitrary fluorescence units)) is 245.
Take `CC1CCCN(c2ccc3nc4ccccc4c(=O)n3n2)C1` (configuration not stated): the call in assay [1], in assay [4] and in assay [6] was inactive. The fluorescence, percent of control (lower = inhibition) in assay [2] worked out at 33.3%. The GTP binding, percent of control in assay [3] came to 74.6%. In assay [5], this compound came in with a GTP binding signal, raw median fluorescence (lower = inhibition) (MCF (arbitrary fluorescence units)) of 179.
As to `COc1ccc(S(=O)(=O)N2CCOCC2)cc1C(=O)Nc1nc2ccccc2s1`, the outcome in assay [1], in assay [4] and in assay [6] was inactive. The fluorescence, percent of control (lower = inhibition) in assay [2] is 46.1%. Also, in assay [3], the GTP binding, percent of control was 55.9%. The GTP binding signal, raw median fluorescence (lower = inhibition) (MCF (arbitrary fluorescence units)) in assay [5] worked out at 153.
For `O=c1c2ccccc2nc2c3ccccc3c(NCCN3CCOCC3)nn12`, the compound was classed as inactive in assay [1], in assay [4] and in assay [6]. In addition, the fluorescence, percent of control (lower = inhibition) in assay [2] worked out at 42.6%. Also, the GTP binding, percent of control in assay [3] stood at 52.2%. The GTP binding signal, raw median fluorescence (lower = inhibition) (MCF (arbitrary fluorescence units)) in assay [5] worked out at 132.
`CCNC(=S)N(Cc1cccs1)Cc1cc2cc(OCC)ccc2[nH]c1=O`: the result in assay [1], in assay [4] and in assay [6] was inactive. Also, the fluorescence, percent of control (lower = inhibition) in assay [2] amounted to 45%. The GTP binding, percent of control in assay [3] was 66%. Further, the GTP binding signal, raw median fluorescence (lower = inhibition) (MCF (arbitrary fluorescence units)) in assay [5] was determined as 0.
For `Cc1cccc(CN2C(=O)N/C(=C/c3ccc(C)s3)C2=O)c1`, the compound was classed as inactive in assay [1], in assay [4] and in assay [6]. Moreover, the fluorescence, percent of control (lower = inhibition) in assay [2] came out at 72%. This compound also yielded a GTP binding, percent of control in assay [3] of 82.5%. The same compound registered a GTP binding signal, raw median fluorescence (lower = inhibition) (MCF (arbitrary fluorescence units)) in assay [5] of 201.
On to `CC1CN(C(=O)c2cccc(S(=O)(=O)Nc3cc(Cl)ccc3Cl)c2)CC(C)O1` (configuration not stated), for which the compound was classed as inactive in assay [1], in assay [4] and in assay [6]. In assay [2], the fluorescence, percent of control (lower = inhibition) amounted to 26.5%. This compound also registered a GTP binding, percent of control in assay [3] of 65.8%. The compound further had a GTP binding signal, raw median fluorescence (lower = inhibition) (MCF (arbitrary fluorescence units)) in assay [5] of 168.
On to `COc1cccc(-n2nc3c(-n4ncc(C#N)c4N)nnc(C)c3c2C)c1`, for which the call in assay [1], in assay [4] and in assay [6] was inactive. Also, in assay [2], the fluorescence, percent of control (lower = inhibition) turned out to be 54.8%. This compound also registered a GTP binding, percent of control in assay [3] of 64.6%. This compound returned a GTP binding signal, raw median fluorescence (lower = inhibition) (MCF (arbitrary fluorescence units)) in assay [5] of 212.
As for `Cc1ccccc1-n1c(SCc2c(C)noc2C)nnc1-c1cccnc1`, the compound was called inactive in assay [1], in assay [4] and in assay [6]. For the same compound, the fluorescence, percent of control (lower = inhibition) in assay [2] came out at 104%. Moreover, the GTP binding, percent of control in assay [3] came to 179%. Moreover, in assay [5], the GTP binding signal, raw median fluorescence (lower = inhibition) (MCF (arbitrary fluorescence units)) was determined as 195.
In the case of `COc1ccccc1OCc1ccoc1C(=O)O`, the compound was called inactive in assay [1], in assay [4] and in assay [6]. For the same compound, the fluorescence, percent of control (lower = inhibition) in assay [2] was 62.9%. Further, the GTP binding, percent of control in assay [3] came to 87%. In assay [5], the GTP binding signal, raw median fluorescence (lower = inhibition) (MCF (arbitrary fluorescence units)) was 35.8.
For `CCOc1ccc2nc(NC(=O)CSc3nc(-c4ccccc4)c(C#N)c(=O)[nH]3)sc2c1`, the result in assay [1], in assay [4] and in assay [6] was inactive. Further, the fluorescence, percent of control (lower = inhibition) in assay [2] turned out to be 25.1%. In assay [3], this compound showed a GTP binding, percent of control of 70%. The GTP binding signal, raw median fluorescence (lower = inhibition) (MCF (arbitrary fluorescence units)) in assay [5] was determined as 240.
As for `NC(=O)c1cc2ccccc2o/c1=N/NC(=O)c1cccs1`, the result in assay [1], in assay [4] and in assay [6] was inactive. In addition, the fluorescence, percent of control (lower = inhibition) in assay [2] worked out at 33.4%. Besides, the GTP binding, percent of control in assay [3] is 69.6%. For the same compound, the GTP binding signal, raw median fluorescence (lower = inhibition) (MCF (arbitrary fluorescence units)) in assay [5] amounted to 167.
Turning to `CN(C)c1ccc(/C=C/c2ccc3c4ccccc4ccc3[n+]2-c2ccccc2)cc1`, the compound was called inactive in assay [1], in assay [4] and in assay [6]. Further, the fluorescence, percent of control (lower = inhibition) in assay [2] came to 40%. Moreover, the GTP binding, percent of control in assay [3] was determined as 69.7%. In assay [5], the GTP binding signal, raw median fluorescence (lower = inhibition) (MCF (arbitrary fluorescence units)) was determined as 236.
With `CCn1c(SCC(=O)O)nnc1-c1cc2c(C)nn(-c3ccccc3)c2s1`, the compound was called inactive in assay [1], in assay [4] and in assay [6]. In addition, in assay [2], the fluorescence, percent of control (lower = inhibition) came to 25.1%. In assay [3], the GTP binding, percent of control amounted to 64.4%. Besides, the GTP binding signal, raw median fluorescence (lower = inhibition) (MCF (arbitrary fluorescence units)) in assay [5] came out at 128.
As for `Cn1cc(C=C2C(=O)CC(C)(C)CC2=O)c2ccccc21`, the call in assay [1], in assay [4] and in assay [6] was inactive. Further, the fluorescence, percent of control (lower = inhibition) in assay [2] worked out at 49.4%. In assay [3], the GTP binding, percent of control stood at 66.4%. The GTP binding signal, raw median fluorescence (lower = inhibition) (MCF (arbitrary fluorescence units)) in assay [5] came to 180.
`O=C(C#Cc1ccccc1)c1ccc([N+](=O)[O-])cc1`: the outcome in assay [1], in assay [4] and in assay [6] was inactive. In addition, in assay [2], the fluorescence, percent of control (lower = inhibition) was found to be 25.5%. In addition, the GTP binding, percent of control in assay [3] worked out at 74.2%. This compound also came in with a GTP binding signal, raw median fluorescence (lower = inhibition) (MCF (arbitrary fluorescence units)) in assay [5] of 264.
Consider `COc1nc(Nc2ccc(O)cc2)nc(OC(C(F)(F)F)C(F)(F)F)n1`, for which the call in assay [1], in assay [4] and in assay [6] was inactive. In addition, the fluorescence, percent of control (lower = inhibition) in assay [2] came out at 101%. In assay [3], the GTP binding, percent of control came out at 161%. In assay [5], this compound yielded a GTP binding signal, raw median fluorescence (lower = inhibition) (MCF (arbitrary fluorescence units)) of 172.
On to `CCOc1ccc(NC(=S)N=Nc2c(O)[nH]c3ccccc23)cc1`, for which the result in assay [1], in assay [4] and in assay [6] was inactive. Besides, the fluorescence, percent of control (lower = inhibition) in assay [2] is 35.5%. Also, in assay [3], the GTP binding, percent of control came to 74.3%. In addition, the GTP binding signal, raw median fluorescence (lower = inhibition) (MCF (arbitrary fluorescence units)) in assay [5] was 170.
As to `N#CC(C#N)=C(Nc1ccc(F)cc1)SCc1cccc(Br)c1`, the result in assay [1], in assay [4] and in assay [6] was inactive. The fluorescence, percent of control (lower = inhibition) in assay [2] is 45.8%. Besides, the GTP binding, percent of control in assay [3] turned out to be 61.7%. In addition, the GTP binding signal, raw median fluorescence (lower = inhibition) (MCF (arbitrary fluorescence units)) in assay [5] came to 181.
In the case of `O=C(O)CC/C(=C\c1ccc(N2CCCC2)c([N+](=O)[O-])c1)c1nc2ccccc2s1`, the outcome in assay [1], in assay [4] and in assay [6] was inactive. In addition, the fluorescence, percent of control (lower = inhibition) in assay [2] came out at 34.4%. This compound showed a GTP binding, percent of control in assay [3] of 81.8%. Besides, in assay [5], the GTP binding signal, raw median fluorescence (lower = inhibition) (MCF (arbitrary fluorescence units)) is 244.
On to `O=C(O)c1ccccc1NCc1c(Cl)cccc1Cl`, for which the call in assay [1], in assay [4] and in assay [6] was inactive. In addition, the fluorescence, percent of control (lower = inhibition) in assay [2] was 59.4%. This compound yielded a GTP binding, percent of control in assay [3] of 87.4%. The compound further registered a GTP binding signal, raw median fluorescence (lower = inhibition) (MCF (arbitrary fluorescence units)) in assay [5] of 30.2.
Regarding `Cc1ccc(Nc2nc(-c3c(C)nc4ncccn34)cs2)cc1`, the compound was classed as inactive in assay [1], in assay [4] and in assay [6]. Also, in assay [2], the fluorescence, percent of control (lower = inhibition) came out at 29.8%. The compound further came in with a GTP binding, percent of control in assay [3] of 43.7%. The compound also yielded a GTP binding signal, raw median fluorescence (lower = inhibition) (MCF (arbitrary fluorescence units)) in assay [5] of 103.
Take `O=C(COC(=O)/C=C/c1cccc([N+](=O)[O-])c1)NCc1ccc2c(c1)OCO2`: the compound was called inactive in assay [1], in assay [4] and in assay [6]. Further, in assay [2], the fluorescence, percent of control (lower = inhibition) is 34.8%. Also, the GTP binding, percent of control in assay [3] was found to be 82.9%. In assay [5], the GTP binding signal, raw median fluorescence (lower = inhibition) (MCF (arbitrary fluorescence units)) came to 254.
With `Fc1cccc(CSc2ccc3nnc(-c4cccnc4)n3n2)c1`, the compound was called inactive in assay [1], in assay [4] and in assay [6]. Besides, the fluorescence, percent of control (lower = inhibition) in assay [2] worked out at 33.8%. The GTP binding, percent of control in assay [3] worked out at 73.3%. Further, the GTP binding signal, raw median fluorescence (lower = inhibition) (MCF (arbitrary fluorescence units)) in assay [5] was determined as 183.
Consider `Nc1[nH]n2c(=O)c3c(nc2c1N=Nc1ccccc1)CCCC3`, for which the call in assay [1], in assay [4] and in assay [6] was inactive. Further, in assay [2], the fluorescence, percent of control (lower = inhibition) turned out to be 31%. For the same compound, in assay [3], the GTP binding, percent of control is 41.6%. The GTP binding signal, raw median fluorescence (lower = inhibition) (MCF (arbitrary fluorescence units)) in assay [5] is 109.
